# Most compounds without a hit are left out; they make up all but 1.9% or so of the library.
# RXFP1 agonist – qHTS Assay for Agonists of the Relaxin Receptor RXFP1; Relaxin receptor 1 (Homo sapiens), Q9HBX9; HEK293T-RXFP1 cAMP TR-FRET, 30 min; response scale: percent of porcine relaxin response, buffer zero; Potency, µM (titrated, usually from 57.5 µM), without a hit: at the highest dose activation, hits mostly activators; 370,000 compounds, 0.3% hits; note: potency is the fitted concentration of half-maximal effect; % is set by controls: 0 for no effect and ±100 for the full control effect; nearly all actives have a fitted effect of over 60% in size
#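 Agonist response is measured as cAMP accumulation in an RXFP1-transfected HEK293T line under PDE4 inhibition. Values are scaled between buffer-only and 29 nM porcine relaxin, and EC50s come from standard Hill equation fits.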
# BRCA1 expr act – qHTS Assay to Identify Small Molecule Activators of BRCA1 Expression; Potency, µM (series often up to 46.1 µM), inactives show top-dose activation, actives largely listed as activators; AID 624202, 2012; MCF7-BRCA1-FFLuc reporter, luminescence, 48 h; response scale: scaled: vehicle 0%, 10 µM genistein 100%; 380,000 compounds, 1.1% hits; note: potency is the fitted concentration of half-maximal effect; nearly all actives have a fitted effect of over 80% in size
#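 48 h compound treatment of MCF7-BRCA1-FFLuc cells (phenol-red free MEM, 37 °C), then 15 min with luciferase substrate and luminescence imaging.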
# IL2 activator – qHTS of IL-2 Activators; IL-2 activation reporter assay, cell-based qHTS; stimulated with anti-CD3/CD4/CD28 beads; in transgenic mouse T cells; activation, % (series mostly up to about 46 µM); 360,000 compounds, 0.065% hits; in the data active = activation above about 50%; inconclusive = mostly about 30% to 49%; note: 0% is about no effect
#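 Unstimulated transgenic mouse T cells; 60-min compound exposure; bead-based TCR/CD4/CD28 stimulation; 18 h culture, 37 degrees C; dual fluorescence (EGFP, DsRed) plate cytometry.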
# Giardia kill – Small Molecules that selectively kill Giardia lamblia: qHTS | Giardia lamblia trophozoite viability | activity change, % at 7.66 µM, hits read low | 340,000 compounds, 0.15% hits; in the data active = activity change below about -80%; inconclusive = between about -30% and that limit;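 note: parasites exposed to compound for two days anaerobically before the ATP read; % is set by controls: 0 for no effect and ±100 for the full control effect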
#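 ATP-content bioluminescence gauges trophozoite survival. Cells (100/well) receive compound and incubate anaerobically for 48 hrs at 37 deg C; detection reagent follows for 15-30 min at room temperature.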
# RXFP1 antag – qHTS Assay for Antagonists of the Relaxin Receptor RXFP1. 350,000 compounds, 0.59% hits. HEK293-RXFP1, relaxin-stimulated cAMP HTRF, 30 min; hits give low values. activity change, negative = inhibition, % at 57.5 µM;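 active = activity change of -60% or lower, but not beyond a set lower limit; inconclusive = change between -60% and -40%, or beyond the set limit; inactive = change above -40%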; note: % is set by controls: 0 for no effect and ±100 for the full control effect
# NPSR antagonist – qHTS Assay for Antagonists of the Neuropeptide S Receptor: cAMP Signal Transduction; Q6W5P4; CHO-NPSR cells, cAMP TR-FRET, antagonist mode; Potency, µM (doses to about 38.3 µM), inactives show at the top dose activity change, negative = inhibition, actives largely listed as inhibitors; 220,000 compounds, 1% hits; AID 1461, 2008; note: potency is the fitted concentration of half-maximal effect; % is set by controls: 0 for no effect and ±100 for the full control effect; nearly all actives have a fitted effect of over 50% in size
# Target sequence (Q6W5P4 whole entry, looked up): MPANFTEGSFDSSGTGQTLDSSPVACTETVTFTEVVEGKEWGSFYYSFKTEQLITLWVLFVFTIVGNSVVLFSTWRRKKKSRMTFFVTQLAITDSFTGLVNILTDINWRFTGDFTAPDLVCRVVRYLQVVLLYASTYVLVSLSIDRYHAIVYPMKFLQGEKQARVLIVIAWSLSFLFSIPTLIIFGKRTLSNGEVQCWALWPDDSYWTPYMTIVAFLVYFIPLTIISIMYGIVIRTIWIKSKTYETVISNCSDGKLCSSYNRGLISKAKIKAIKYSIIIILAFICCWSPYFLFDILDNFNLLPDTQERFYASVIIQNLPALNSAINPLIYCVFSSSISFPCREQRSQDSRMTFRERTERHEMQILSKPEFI
# * marks the source's active call; other numbers are inactive results; ? = inconclusive; . = not tested or not shown; [ ] = dose if it differs, or a comment. Unless noted, calls come from the whole dose curve; as a rule, active = well fitted curve in the direction sought with a large enough effect; inconclusive = small, poorly fitted or top-dose-only effect, or another doubt; inactive = no such curve, though single readings can be large; an effect the other way counts as inactive or inconclusive.
SMILES,RXFP1 agonist,BRCA1 expr act,IL2 activator,Giardia kill,RXFP1 antag,NPSR antagonist
CCC(C(=O)NC(=O)NC(C)=O)c1ccccc1 (configuration not stated),.,.,.,.,-4,.
CC(=O)N1N=C(c2cccc(NS(C)(=O)=O)c2)CC1c1ccc2c(c1)OCO2 (configuration not stated),0%,34%,3,-3,1,.
C=CCn1nc(-c2ccccc2)cc1C(=O)OCC,.,11%,0,0,.,.
CSc1ccccc1OCc1cc(C(=O)NCc2cccc(C)n2)no1,-3%,6.3µM*,1,-13,3,.
Brc1csc(/C=N/Nc2nc3ccccc3s2)c1,0%,-65%,-3,-15,-23,-22%
S=C(NCCc1ccccc1)N1CCc2ccccc2C1,3%,10µM*,-3,-3,-27,-16%
O=C(/C=C/c1ccc2c(c1)OCCCO2)c1ccccc1O,2%,102%,0,3,-11,-18%
COc1cccc(-n2c(SCC(=O)N3CCc4ccccc43)nc3c([nH]c4ccccc43)c2=O)c1,4%,-26%,.,.,.,.
Cc1ccccc1NC(=O)COC(=O)c1ccccc1OCC(=O)Nc1ccc(Br)cc1,.,11%,.,.,.,.
Nc1ccc(O)c2c(=O)cc(-c3ccccc3Cl)oc12,4%,2.8µM*,0,8,.,-14%
Cc1onc(-c2ccccc2)c1C(=O)Cl,.,.,.,.,-5,.
Cc1oc(-c2ccccc2)nc1CCC(=O)c1ccc(CC2SC(=O)NC2=O)cc1 (configuration not stated),.,.,.,.,-37,.
CN(C=O)c1ccc(CSc2ccccc2)cc1,.,8.9µM*,-1,2,-1,.
Nn1c(SCc2ccccc2)nc2ccccc21,-1%,3.2µM*,0,-1,-1,.
Cc1ccccc1-n1c(C)nnc1SC(C)C(=O)NCc1ccco1 (configuration not stated),.,9%,.,.,.,.
O=c1/c(=C/c2ccc([N+](=O)[O-])cc2)sc2n1CCCN=2,1%,3.5µM*,0,-8,-16,10%[46.1 µM]
N#Cc1cc2c(nc1SCC1COc3ccccc3O1)CCC2 (configuration not stated),1%,8.9µM*,5,0,-5,-21%[46.1 µM]
CCOC(=O)Cc1csc(N/N=C/c2cccc([N+](=O)[O-])c2)n1,-1%,25%,1,29,-1,.
O=C(Nc1ccc(F)c(Cl)c1)N1CCCCCC1,3%,8.9µM*,-1,1,4,.
COc1ccc(/C=C2\SC(=O)N(CCNC(=O)C3CC4C=CC3C4)C2=O)cc1 (configuration not stated),2%,5.6µM*,-1,-3,3,-12%
CC[n+]1c(/C=C/C=C/N(C(C)=O)c2ccccc2)sc2cc(OC)ccc21,5%,-84%,55*,8,-2,-35%
CCOc1ccc(NC(=O)CC2C(=O)N(c3ccc(Cl)cc3)C(=O)N2Cc2cccs2)cc1 (configuration not stated),0%,.,.,.,2,.
COc1ccccc1N1CCN(/N=C\c2ccccc2)CC1,0%,?,-1,-3,-8,.
O=[N+]([O-])c1ccccc1/C=C/C=N/n1c(-c2cc(-c3ccccc3)n[nH]2)n[nH]c1=S,1%,-8%,-3,-6,-69*,41%
Fc1cc(Cl)c(OCc2noc(-c3ccsc3)n2)c(Cl)c1,1%,81%,0,-2,-8,4%
O=C(/C=C/c1ccccc1[N+](=O)[O-])N1CCCCC1,1%,53%,1,-6,-8,0%
Cc1ccc(C2=N/C(=C/N3CCOCC3)C(=O)O2)cc1,0%,8.9µM*,0,4,2,-3%[46.1 µM]
